# Compounds with a hit are over-represented: about 18% of the library has one in this group of screens.
# DT40 TDP1 CPT: qHTS for Inhibitors of human tyrosyl-DNA phosphodiesterase 1 (TDP1): qHTS in cells in presence of CPT; chicken DT40 Tdp1-/-;hTDP1 cells + 20 nM CPT, ATP luminescence, 48 h; Potency, µM (titrated, usually from 46.2 µM), for the others: at the highest dose activity change, negative = growth inhibition, hits mostly inhibitors; actives 12% (n = 420,000); note: potency is the fitted concentration of half-maximal effect; % is set by controls: 0 for no effect and ±100 for the full control effect; nearly all actives have a fitted effect of over 55% in size
#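 Chicken DT40 Tdp1-/- cells complemented with human TDP1, 400 cells/well, exposed to compounds plus 20 nM camptothecin for at least 48 h at 37 C; viability read as ATP content by CellTiter-Glo luminescence.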
# TGFb inhibitor: qHTS for Inhibitors of TGF-b; HepG2 CAGA-GFP TGF-b/SMAD3 reporter, GFP fluorescence, 18 h; TGF-beta stimulated, 500 pg/mL final; Potency, µM (top dose mostly 46.1 µM), for inactives: top-dose activity, negative = inhibition, actives largely listed as inhibitors; actives 1.2% (n = 410,000); AID 588855, 2011; note: potency is the fitted concentration of half-maximal effect; % is set by controls: 0 for no effect and ±100 for the full control effect; nearly all actives have a fitted effect of over 65% in size
#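 HEPG2 CAGA-GFP reporter cells (1000/well, DMEM with 1% FBS) received compounds, then recombinant TGF-beta at 500 pg/mL final for 18 hours at 37 degrees C. Per-cell GFP summed per well was normalised to unstimulated and stimulated DMSO controls before curve fitting.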
# TDP1 block: qHTS Assay for Inhibitors of Tyrosyl-DNA Phosphodiesterase (TDP1); Tyrosyl-DNA phosphodiesterase 1 (Homo sapiens), Q9NUW8; recombinant TDP1, AlphaScreen DNA substrate cleavage; Potency, µM (titrated, usually from 130 µM), inactives show at the top dose activity change, negative = inhibition, most hits filed as inhibitors; actives 0.28% (n = 350,000); note: potency is the fitted concentration of half-maximal effect; % is set by controls: 0 for no effect and ±100 for the full control effect; nearly all actives have a fitted effect of over 40% in size
# Target sequence (Q9NUW8 whole entry, looked up): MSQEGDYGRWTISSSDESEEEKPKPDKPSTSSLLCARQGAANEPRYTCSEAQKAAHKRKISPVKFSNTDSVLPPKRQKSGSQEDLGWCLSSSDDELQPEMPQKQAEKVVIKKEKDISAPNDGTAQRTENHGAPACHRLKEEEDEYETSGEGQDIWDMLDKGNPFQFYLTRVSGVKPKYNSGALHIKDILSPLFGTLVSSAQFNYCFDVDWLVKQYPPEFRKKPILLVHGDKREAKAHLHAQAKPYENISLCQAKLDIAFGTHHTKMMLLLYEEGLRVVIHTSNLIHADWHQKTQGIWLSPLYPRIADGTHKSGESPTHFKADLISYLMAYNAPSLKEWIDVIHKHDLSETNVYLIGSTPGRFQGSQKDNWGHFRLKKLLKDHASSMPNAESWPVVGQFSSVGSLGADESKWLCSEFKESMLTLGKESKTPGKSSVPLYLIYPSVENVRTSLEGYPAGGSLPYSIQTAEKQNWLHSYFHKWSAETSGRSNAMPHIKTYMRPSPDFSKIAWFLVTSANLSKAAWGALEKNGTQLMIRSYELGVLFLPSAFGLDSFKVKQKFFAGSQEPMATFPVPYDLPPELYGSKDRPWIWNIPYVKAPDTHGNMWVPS
#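 E. coli-derived human Tdp1, 1 nM final. Cpd preinc 15 min RT; substrate 15 nM final, 5 min RT; AS bead mix 10 ug/ml final, 10 min RT. Signal loss = tyrosine-FITC cleavage. No-enzyme wells = max signal.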
# HepG2 tox: qHTS for Inhibitors of TGF-b: Cytotox Counterscreen | HepG2 CAGA-GFP viability, ATP luminescence, 18 h | Potency, µM (highest dose often 46.1 µM), for the others: at the highest dose activity change, negative = cytotoxicity, usual class: cytotoxic | actives 0.76% (n = 410,000) | AID 588856, 2011; note: potency is the fitted concentration of half-maximal effect
#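 HepG2 CAGA-GFP cells (1000/well, DMEM with 1% FBS) received compound, then TGF-beta at 500 pg/mL final, and were incubated 18 hours at 37 degrees C. Viability was read by CellTiter-Glo luminescence. Media-only wells were set as complete cell-killing and DMSO as no toxicity.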
# IL-1B inflam inh: qHTS for Inhibitors of Inflammasome Signaling: IL-1-beta AlphaLISA Primary Screen; actives 4.7% (n = 360,000); THP-1 LPS/ATP IL-1B secretion, AlphaLISA, 16 h; active compounds read low; activity change, % at 57.5 µM; in the data active = activity change below about -50%; inconclusive = mostly about -30% to -49%; note: % is set by controls: 0 for no effect and ±100 for the full control effect
#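 THP-1 cells pretreated 1 hr with compounds (up to 57.5 uM final), then stimulated with LPS (250 ng/mL final) plus ATP (1.25 mM final); secreted IL-1B measured by AlphaLISA after 16 hr, decreased signal indicating inhibition.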
# TDP1 cell noCPT: qHTS for Inhibitors of human tyrosyl-DNA phosphodiesterase 1 (TDP1): qHTS in cells in absence of CPT; DT40 Tdp1-/- hTDP1 cells, no CPT, ATP luminescence, 48 h; Potency, µM (series often up to 46.2 µM), for the others: at the highest dose activity change, negative = growth inhibition, hits mostly inhibitors; actives 15% (n = 420,000); note: potency is the fitted concentration of half-maximal effect; % is set by controls: 0 for no effect and ±100 for the full control effect; nearly all actives have a fitted effect of over 55% in size
#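 Luminescent ATP content (CellTiter-Glo) served as the growth readout. Knockout chicken DT40 cells expressing human TDP1 were exposed to compounds without camptothecin for a minimum 48 hr at 37 °C.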
# * marks the source's active call; other numbers are inactive results; ? = inconclusive; · = no result shown; ! = not confirmed by another sample; [ ] = remark or other dose. Unless noted, calls come from the whole dose curve; as a rule, active = well fitted curve in the direction sought with a large enough effect; inconclusive = small, poorly fitted or top-dose-only effect, or another doubt; inactive = no such curve, though single readings can be large; an effect the other way counts as inactive or inconclusive.
SMILES,DT40 TDP1 CPT,TGFb inhibitor,TDP1 block,HepG2 tox,IL-1B inflam inh,TDP1 cell noCPT
CC(=O)c1ccc(NC(=O)CCc2c(C)nc3c(c2C)c(=O)n(C)c(=O)n3C)cc1,-10%,?,3%,10%,·,?
O=[N+]([O-])c1cccc(-c2nc3ccc([N+](=O)[O-])cc3[nH]2)c1,10µM*,?,0%,-11%,-16,21µM*
COc1ccc2c(c1)c1nnc(SC)nc1n2C,-12%,6%,4%,-6%,18,-19%
c1ccc(CNCCCNCCCCNCCCNCc2ccccc2)cc1,?,?,·,7.9µM*,-110*,21µM*
Oc1cc2c(cc1O)C(c1ccccc1)CNCC2 (configuration not stated),?,-23%,-4%[56.1 µM],-21%,-2,26µM*!
Cc1ccccc1C(=O)Nc1ccccc1N1CCCCC1,?,-24%,0%,-20%,37,16µM*
COc1cccc(CNC(=O)CCn2cnc3ccccc3c2=O)c1,-7%,-4%,-9%,-1%,·,-8%
Cc1nn(-c2ccc(F)cc2)c(C)c1CNC(=O)c1ccc(-n2cc(NC(=O)c3ccoc3)cn2)cc1,-15%[9.04 µM],·,·,·,·,12µM*
CC1=NN(C(=O)c2ccc(Cn3nc(C)c(Br)c3C)cc2)C(O)(C(F)(F)F)C1 (configuration not stated),0.82µM*,11%,0%,14%,65,0.58µM*
CC(=O)N1CC(C)Sc2ccc(S(=O)(=O)NCc3ccc(Cl)cc3)cc21 (configuration not stated),?,?,1%,-15%,0,?
N#CCCCN1C(=O)C(=C(C#N)C#N)c2ccccc21,16µM*,?,-1%,-31%,-3,?
CCOC(=O)Nc1ccc2c(c1)nc1n2CCN(CCOC)C1,-27%,-3%,·,1%,-10,-25%
CCOC(=O)c1ccc(NC(=O)c2c(Cl)cc(C)nc2C)cc1,3.3µM*,1%,5%,-10%,?,5.2µM*
CCN1C(=O)C(O)(CC(=O)c2cccc(-n3cccc3)c2)c2ccccc21 (configuration not stated),?,-9%,5%,-12%,?,16µM*
Cc1cc(C)n(C(=O)c2cccc([N+](=O)[O-])c2C)n1,-26%,13%,5%,-7%,-1,-9%
CS(=O)(=O)c1nc([N+](=O)[O-])nn1CCCc1ccccc1,6.5µM*,?,·,-187%,-103*,13µM*
COc1ccc2c(c1)[C@H]1[C@H](CO2)[C@H](c2ccccc2)[C@]2(C)C(=O)Nc3ccc(Br)cc3C(=O)N12,16µM*,4%,-4%,17%,?,?
CCCCC(O)(c1ccc(CC)cc1)C(CN1CCOCC1)c1ccccc1 (configuration not stated),?,?,·,-80%,-54*,?
C/C(=N/OC(=O)C1CC12CCC2)c1ccc(Br)cc1 (configuration not stated),-3%,0%,-2%,-23%,33,-5%
Cc1ccc(-c2nnc(-c3ccc(NC(=O)c4ccco4)cc3)o2)cc1,23µM*,4%,0%,-32%,0,21µM*
Cn1c(=O)c(Nc2ccc(O)cc2)c2c3c(cccc31)C(=O)c1ccccc1-2,3.7µM*,0%,3%,-9%,?,2.6µM*
N#CCc1ccc(NS(=O)(=O)c2ccc(C3CCCCC3)cc2)cc1,23µM*,-19%,0%,-22%,12,15µM*
COCCCNC(=O)CSc1nc2cc3c(cc2c(=O)n1CCCC(=O)NCc1ccc2c(c1)OCO2)OCO3,-4%,12%,0%,6%,·,-15%
Cc1csc(SCC(=O)Nc2cc(C(N)=O)cc(C(N)=O)c2)n1,-6%,4%,-3%,-11%,9,-15%
CSC(SC)=C(C(C)=O)C(=O)c1ccc(C)cc1,-2%,4%,0%,9%,-50*,?
SMILES,DT40 TDP1 CPT,TGFb inhibitor,TDP1 block,HepG2 tox,IL-1B inflam inh,TDP1 cell noCPT
CC1=CC(C)(C)[N+](C)(C)c2ccc(C)cc21,?,9%,2%,6%,41,18µM*
Cc1[nH]c(-c2ccc3c(c2)OCO3)nc1C(=O)O,10µM*,13%,3%,-65%,-17,18µM*
O=C(CNC(=O)COc1ccccc1)NCCN1CCOCC1,-3%,-11%,1%,-8%,12,23%
Cc1ccc(OCCCCn2nnc3sc4c(c3c2=O)CCC(C)C4)cc1 (configuration not stated),-14%,-7%,-7%,-5%,·,-9%
CCOc1ccc(-c2cc3c(=O)n(Cc4nc(-c5ccc(OC)cc5OC)oc4C)ccn3n2)cc1Cl,-8%,-12%,1%,-39%,·,4%
N#Cc1nc(/C=C/c2ccc(F)cc2)oc1N1CCCCC1,?,?,0%,-4%,·,?
CCOc1ccc(CNC(=O)c2cc3ccccn3n2)cc1OC,-20%,5%,0%,-15%,·,-5%
CCCCN(C)CCNC(=O)C1CCN(c2nc3ccc(CC)cc3s2)CC1,21µM*,·,-3%,-98%,·,23µM*
CC(C(=O)Nc1cc(C(F)(F)F)ccc1Cl)n1nnc2sc3c(c2c1=O)CCCC3 (configuration not stated),23µM*,-7%,2%,-7%,·,16µM*
Cc1ccccc1CCN(C(=O)c1csnn1)C(C(=O)NC1CCCC1)c1ccco1 (configuration not stated),23µM*,-13%,·,-34%,-11,?
Cc1ccccc1CN1CCSc2sccc2C1=O,-16%,0%,5%,-1%,0,-19%
O=C(Nc1nc(-c2ccc(S(=O)(=O)N3CCCCCC3)cc2)cs1)c1cccs1,?,-16%,3%,-21%,10,21µM*
COC(=O)CCN(c1ccccc1)C(CNS(=O)(=O)c1ccccc1)c1ccccc1 (configuration not stated),?,?,5%,-35%,·,?
Cc1ccccc1-n1c(C)nnc1SCC(=O)NC1CCCc2ccccc21 (configuration not stated),-6%,-6%,3%,-21%,-13,-27%
